# From PubChem BioAssay
# NS1 inh: qHTS Assay for Inhibitors of Influenza NS1 Protein Function; AID 2326, 2010; Potency, µM (series often up to 46.1 µM); hit rate 0.4% among 270,000; calls by dose curve; note: actives are rising curves; nearly all actives have a fitted effect of over 50% in size
#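 OD600 was taken as the measure of yeast growth restored by compound in an NS1-expressing S. cerevisiae strain. Cells had been washed out of glucose medium and diluted 1:100 into galactose -URA medium, pH 6.0.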
# Cruzain inh noDet: qHTS Assay for Promiscuous and Specific Inhibitors of Cruzain (without detergent); Cruzipain (Trypanosoma cruzi), P25779; purified cruzain, Z-FR-AMC fluorescence, no detergent; Potency, µM, actives largely listed as inhibitors; hit rate 2.3% among 200,000; note: nearly all actives have a fitted effect of over 40% in size
# Target sequence (P25779 123-467 limits assumed): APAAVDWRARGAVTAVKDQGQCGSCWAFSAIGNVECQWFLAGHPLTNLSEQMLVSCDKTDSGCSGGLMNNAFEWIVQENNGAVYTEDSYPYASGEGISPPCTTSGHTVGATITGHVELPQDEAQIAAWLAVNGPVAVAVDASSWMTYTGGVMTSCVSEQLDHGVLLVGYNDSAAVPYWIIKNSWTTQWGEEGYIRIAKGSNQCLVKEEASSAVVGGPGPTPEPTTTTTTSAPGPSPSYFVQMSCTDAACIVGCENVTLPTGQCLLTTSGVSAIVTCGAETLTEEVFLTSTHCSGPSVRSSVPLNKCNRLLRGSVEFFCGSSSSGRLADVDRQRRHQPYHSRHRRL
#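 Detergent-free condition (0.00005% Triton X-100) in acetate buffer pH 5.5 with DTT. 1.5 nM enzyme and compound were pre-mixed 15 min, then 2 uM Z-FR-AMC substrate added; reaction progress from fluorescence change between first and third reads (60 s).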
# Cruzain Triton: qHTS Assay for Promiscuous and Specific Inhibitors of Cruzain (with detergent) | Cruzipain (Trypanosoma cruzi), P25779 | purified cruzain, Z-FR-AMC fluorescence, 0.01% Triton | Potency, µM, hits mostly inhibitors | hit rate 0.43% among 200,000; note: nearly all actives have a fitted effect of over 40% in size
#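 15 min RT preincubation of 1.5 nM cruzain with compound, then 2 uM Z-FR-AMC added; kinetic AMC fluorescence, 60 s delta. Triton X-100 0.01%, pH 5.5.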
# Numbers stand for hits; . = inactive; ? = inconclusive; / = no result shown. This excerpt belongs to a sample that is enriched for hits. Unless noted, calls come from the whole dose curve; as a rule, active = well fitted curve in the direction sought with a large enough effect; inconclusive = small, poorly fitted or top-dose-only effect, or another doubt; inactive = no such curve, though single readings can be large; an effect the other way counts as inactive or inconclusive.
SMILES,NS1 inh,Cruzain inh noDet,Cruzain Triton
COc1cccc(OC)c1C(=O)NC(=S)Nc1ccc2c(c1)Cc1ccccc1-2,.,16µM,.
CC(C)(C)C1CCc2onc(C(=O)Nc3sc4c(c3C#N)CCCC4)c2C1 (stereo not drawn),/,.,.
N#Cc1c(C(F)(F)F)cc(-c2cccs2)nc1SCc1ccc(F)cc1,/,.,.
Cc1cccc(C)c1N,/,.,.
CC(C)C(NC(=O)c1ccco1)C(=O)NCC(c1ccco1)N1CCCCC1 (stereo not drawn),.,?,14µM
CCC1=C2CC[C@H]3C(=O)N(c4ccccc4)C(=O)[C@H]3[C@H]2[C@@]2(Cc3ccccc3)C(=NCCc3c[nH]c4ccccc34)OC(=O)N2C1=O,/,.,.
Cc1cn2c(=O)cc(COC(=O)c3cccc(NC(=O)COc4ccccc4)c3)nc2s1,/,.,.
COc1cccc(OCc2nnc(SCC(=O)N3c4ccccc4Sc4ccc(Cl)cc43)o2)c1,.,?,.
COc1cccc(CSc2nc3sc(C)c(C)c3c(=O)n2Cc2ccco2)c1,.,25µM,.
CC(Sc1nc(N)cc(=O)[nH]1)C(=O)Nc1nc2c(s1)CCCC2 (stereo not drawn),.,/,/
CCc1ccccc1NC(=O)C1COc2ccccc2C1 (stereo not drawn),/,.,.
COc1ccc2[nH]c(C)c(CCN(Cc3cccs3)C(=S)Nc3ccc(F)cc3)c2c1,?,?,.
O=C(NCc1ccccc1F)c1cccc(NC(=O)N2CCSc3ncccc32)c1,/,.,.
Cc1ccc(CCN2CC(C(=O)NC3CCCCC3)CC2=O)cc1 (stereo not drawn),.,/,/
Cc1nc2ccccc2cc1C[N+]12CN3CN(CN(C3)C1)C2,.,.,.
CCC(Cn1nnc2ccccc2c1=O)NC(=O)Nc1cc(OC)cc(OC)c1 (stereo not drawn),/,.,.
Cc1onc(-c2ccccc2Cl)c1C(=O)Nc1nc2c(s1)CCCC2,.,25µM,.
CC1c2nc3ccccc3n2C(CC(=O)NCc2ccccn2)C(=O)N1Cc1ccccc1 (stereo not drawn),.,13µM,.
CN(C)S(=O)(=O)c1cccc(-c2nn(-c3ccccc3)cc2/C=C(\C#N)c2nc3ccccc3[nH]2)c1,.,?,.
COc1ccc(O)c(C(=O)c2cc(C(=O)NCCc3ccccc3)c(=O)n(CCc3ccccc3)c2)c1,?,.,.
O=C(CSc1nc(C2CC2)nc2ccccc12)N1c2ccccc2Sc2ccccc21,.,25µM,.
O=C(NC(=S)Nc1ccccc1N1CCOCC1)c1ccco1,.,.,.
CC(C)C(NC(=O)c1ccco1)C(=O)NC1CCCCCC1 (stereo not drawn),.,/,/
CCN(CC)S(=O)(=O)c1cccc(C(=O)Nc2cccc(C)c2)c1,.,.,.
CCn1c(C)cc(/C=C2\SC(=O)N(CC(=O)Nc3ccc(C)c(C)c3)C2=O)c1C,.,15.8µM,.
SMILES,NS1 inh,Cruzain inh noDet,Cruzain Triton
Cc1ccc(NC(=O)Cn2nnc(C(=O)NCc3cccs3)c2N)cc1Cl,.,25µM,.
COc1cc2c(cc1OC)-c1cc(N3CCCc4ccccc43)nc(=O)n1CC2,.,.,.
COc1cc(C2CC(=O)N(Cc3cccc(F)c3)c3ccccc3S2)cc(OC)c1OC (stereo not drawn),/,?,.
COc1ccc(C(=O)Nn2c(SCc3cccc([N+](=O)[O-])c3)nc3ccccc3c2=O)cc1,?,?,.
CSc1cccc(NC(=O)C2CCN(S(=O)(=O)c3ccc4[nH]c5c(c4c3)CCCCC5)CC2)c1,/,13µM,.
CC(=O)NC1(C(F)(F)F)C(=O)Nc2c1c(=O)n(C)c(=O)n2C (stereo not drawn),.,.,.
O=C(CCN1C(=O)c2ccccc2Sc2ncccc21)Nc1ccc(F)cc1F,/,.,.
COc1ccc(NC(=O)CSc2nnc(C3CC3)n2-c2ccccc2)cc1,.,.,.
CCc1cccc(NC(=O)c2coc(=O)c3ccccc23)c1,/,.,.
O=C(NC(=S)Nc1ccccc1N1CCOCC1)c1ccc(-c2cc(Cl)ccc2Cl)o1,.,10µM,.
CCOC(=O)c1ccc(N/C=C2\CCCCC2=O)cc1,.,.,.
CCOC(=O)c1c(C)[nH]c(CCC(=O)NCc2ccccc2Cl)c1C,/,.,.
Cc1ccc(O)c(/C=N/NC(=O)C2=NNC(c3ccccc3)(c3ccccc3)C2)c1,.,13µM,.
CCOc1ccc(CN2C(=O)c3ccccc3Sc3ccc(C(=O)NCc4ccco4)cc32)cc1,/,32µM,.
